# Counter-ions that a name gives are not always drawn.
# Tested on: MDA-MB-468
# Assay: phospho-S6 immunofluorescence (DAPI-normalised), per-plate z-score; higher = higher phospho-S6 signal (less pathway suppression)
# Conditions: 24 h
# Method: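 GPCR-targeted compound library (MedChemExpress HY-L006) tested on MDA-MB-468 PTEN-null TNBC cells in 384-well plates at 0.1, 1 or 10 uM, combined with vehicle, GDC0941 450 nM or lapatinib 1 uM, for 24 h. Phospho-S6 (S240/244) immunofluorescence normalised to DAPI and expressed as a per-plate z-score; values are the mean of biological triplicates.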
SMILES,phospho-S6 immunofluorescence (z-score) (co-treatment: GDC0941 450 nM),phospho-S6 immunofluorescence (z-score) (co-treatment: lapatinib 1 uM),phospho-S6 immunofluorescence (z-score) (co-treatment: vehicle)
O=C(O[C@H]1C[N+]2(CCCOc3ccccc3)CCC1CC2)C(O)(c1cccs1)c1cccs1 [Aclidinium (Bromide)] (compound 10 µM),0.75,1.09,-0.87
CNC(C)Cc1ccccc1OC (centres undefined) [Methoxyphenamine (Hydrochloride)] (compound 10 µM),0.57,-0.2,0.23
C=CCN1C[C@H](C(=O)N(CCCN(C)C)C(=O)NCC)C[C@@H]2c3cccc4[nH]cc(c34)C[C@H]21 [Cabergoline] (compound 10 µM),0.82,-0.33,-0.33
O=Cc1cn(Cc2ccc(Cl)cc2)c2ccccc12 [Oncrasin-1] (compound 10 µM),-3.49,-7.38,-9.12
C[N+]1(C)CCCC(OC(=O)C(O)(c2ccccc2)c2ccccc2)C1 (centres undefined) [Mepenzolate (Bromide)] (compound 10 µM),-0.25,-0.12,-0.02
C[N+]1(C)[C@@H]2C[C@@H](OC(=O)[C@H](CO)c3ccccc3)C[C@H]1[C@@H]1O[C@@H]12 [Methscopolamine (bromide)] (compound 10 µM),0.05,0.43,0.6
CNCC(O)c1ccc(O)cc1 (centres undefined) [Synephrine (hydrochloride)] (compound 10 µM),1.02,0.35,0.24
Cc1ncc(CN2CC=C(c3ccccc3)CC2)c(N)n1 [Ro 10-5824 (dihydrochloride)] (compound 10 µM),-1.36,-1.65,0.42
CNCC(=O)c1ccc(O)c(O)c1 [Adrenalone (hydrochloride)] (compound 10 µM),0.18,1.2,0.39
Cc1ccc2c(c1)C1(CCN(CCc3nc(-c4ccccc4)oc3C)CC1)OC(=O)N2 (compound 10 µM),0.56,0.85,0.89
O=C1CCC[C@@H]2[C@H]3CCCN4CCC[C@@H](CN12)[C@@H]34 [Matrine] (compound 10 µM),-0.52,-0.53,-0.24
COc1ccc2c(c1OC)CN1CCc3cc4c(cc3C1C2)OCO4 (centres undefined) [Tetrahydroberberine] (compound 10 µM),-0.04,-1.09,-0.52
CC[N+](C)(CC)CCOC(=O)C(O)(c1ccccc1)c1ccccc1 [Methylbenactyzium Bromide] (compound 10 µM),-0.26,-0.59,-0.57

# — the supplement of paper PMC7411640
